According to the supplement of paper PMC12494721:
Counter-ions that a name gives are not always drawn.

Assays:
Conditions in all cases: incubation time: 27 h, anaerobic, 37 °C;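 for the amine columns active = adjusted P below 0.05 in both replicates with a change the same way and a mean fold change under 0.8 or over 1.25; inactive = the rest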
[1] = system: Clostridium sporogenes DSM 1664; assay: growth (OD595) fold change vs plate DMSO controls (fold change (ratio)); higher = more growth
Summary of the method: (§1)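 Growth is the fold change relative to the median of plate DMSO controls. Readings came from anaerobic mGAM cultures in 96-well plates grown for 27 h at 37 °C and read at 595 nm. They were blank-subtracted, corrected for compound background with 20 µM compound solutions in water, and converted to OD with a calibration factor of 5. Values are means of 2 biological replicates, and fold changes above 1.5 were set to NA.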

[2] = system: Escherichia coli IAI1; assay: as above
Summary of the method: as §1

[3] = system: Klebsiella aerogenes DSM 30053; assay: as above
Summary of the method: as §1

[4] = system: Ruminococcus gnavus DSM 108212; assay: as above
Summary of the method: as §1

[5] = system: Klebsiella aerogenes DSM 30053; assay: fold change of Histamine concentration vs plate DMSO controls (fold change (ratio)); higher = more amine produced, active = hit call of the paper (significant change in both replicates, either direction)
Summary of the method: (§2)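 Anaerobic mGAM cultures of four gut bacterial strains were grown at 37 °C for 27 h in 80 µL wells, starting at OD 0.1 before 1:1 dilution. Compounds were at 20 µM final (sweeteners 50 µM). Whole cultures were extracted with cold acetonitrile/methanol containing 0.1% formic acid and centrifuged. Amines were quantified by LC–triple-quadrupole MS (dynamic MRM) against external calibration curves and drift-corrected within batch. Each value is the fold change versus plate DMSO controls, averaged over 2 biological replicates.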

[6] = system: Clostridium sporogenes DSM 1664; assay: fold change of Tryptamine concentration vs plate DMSO controls (fold change (ratio)); higher = more amine produced, active = hit call of the paper (significant change in both replicates, either direction)
Summary of the method: as §2

[7] = system: Ruminococcus gnavus DSM 108212; assay: as above
Summary of the method: as §2

[8] = system: Escherichia coli IAI1; assay: fold change of Putrescine concentration vs plate DMSO controls (fold change (ratio)); higher = more amine produced, active = hit call of the paper (significant change in both replicates, either direction)
Summary of the method: as §2

[9] = system: Klebsiella aerogenes DSM 30053; assay: as above
Summary of the method: as §2

[10] = system: Escherichia coli IAI1; assay: fold change of Cadaverine concentration vs plate DMSO controls (fold change (ratio)); higher = more amine produced, active = hit call of the paper (significant change in both replicates, either direction)
Summary of the method: as §2

[11] = system: Klebsiella aerogenes DSM 30053; assay: as above
Summary of the method: as §2

[12] = system: Ruminococcus gnavus DSM 108212; assay: fold change of 2-Phenylethylamine concentration vs plate DMSO controls (fold change (ratio)); higher = more amine produced, active = hit call of the paper (significant change in both replicates, either direction)
Summary of the method: as §2

## COc1ccnc(C[S+]([O-])c2nc3cc(OC(F)F)ccc3[nH]2)c1OC (configuration not stated) [Pantoprazole sodium] (20 µM)
[1]
  growth: 1.18
[2]
  growth: 1.22
[3]
  growth: 1
[4]
  growth: 0.958
[5]
  fold change of Histamine concentration: 0.936 (inactive)
[6]
  fold change of Tryptamine concentration: 1.05 (inactive)
[7]
  fold change of Tryptamine concentration: 1.05 (inactive)
[8]
  fold change of Putrescine concentration: 1.25 (inactive)
[9]
  fold change of Putrescine concentration: 1.01 (inactive)
[10]
  fold change of Cadaverine concentration: 0.98 (inactive)
[11]
  fold change of Cadaverine concentration: 1.02 (inactive)
[12]
  fold change of 2-Phenylethylamine concentration: 1.07 (inactive)

## CCOC(=O)CC(=O)N1CCSC1COc1ccccc1OC (configuration not stated) [Moguisteine] (20 µM)
[1]
  growth: 0.961
[2]
  growth: 0.997
[3]
  growth: 1.02
[4]
  growth: 0.951
[5]
  fold change of Histamine concentration: 1.02 (inactive)
[6]
  fold change of Tryptamine concentration: 1.06 (inactive)
[7]
  fold change of Tryptamine concentration: 0.978 (inactive)
[8]
  fold change of Putrescine concentration: 0.997 (inactive)
[9]
  fold change of Putrescine concentration: 1.01 (inactive)
[10]
  fold change of Cadaverine concentration: 1 (inactive)
[11]
  fold change of Cadaverine concentration: 0.987 (inactive)
[12]
  fold change of 2-Phenylethylamine concentration: 0.994 (inactive)

## CC1(C)[C@@H](OC(=O)CCC(=O)O)CC[C@]2(C)[C@H]3C(=O)C=C4[C@@H]5C[C@@](C)(C(=O)O)CC[C@]5(C)CC[C@@]4(C)[C@]3(C)CC[C@@H]12 [Carbenoxolone disodium salt] (20 µM)
[1]
  growth: 1.06
[2]
  growth: 0.984
[3]
  growth: 0.977
[4]
  growth: 0.91
[5]
  fold change of Histamine concentration: 1.03 (inactive)
[6]
  fold change of Tryptamine concentration: 0.925 (inactive)
[7]
  fold change of Tryptamine concentration: 1.04 (inactive)
[8]
  fold change of Putrescine concentration: 1.04 (inactive)
[9]
  fold change of Putrescine concentration: 1.02 (inactive)
[10]
  fold change of Cadaverine concentration: 0.999 (inactive)
[11]
  fold change of Cadaverine concentration: 0.993 (inactive)
[12]
  fold change of 2-Phenylethylamine concentration: 1.07 (inactive)

## NC(=O)C(c1ccccc1)(c1ccccc1)[C@@H]1CCN(CCc2ccc3c(c2)CCO3)C1 [Darifenacin hydrobromide] (20 µM)
[1]
  growth: 1.04
[2]
  growth: 0.975
[3]
  growth: 1.02
[4]
  growth: 0.96
[5]
  fold change of Histamine concentration: 0.873 (inactive)
[6]
  fold change of Tryptamine concentration: 1.19 (inactive)
[7]
  fold change of Tryptamine concentration: 1.1 (inactive)
[8]
  fold change of Putrescine concentration: 0.943 (inactive)
[9]
  fold change of Putrescine concentration: 1.05 (inactive)
[10]
  fold change of Cadaverine concentration: 0.961 (inactive)
[11]
  fold change of Cadaverine concentration: 1.15 (inactive)
[12]
  fold change of 2-Phenylethylamine concentration: 1.25 (inactive)

## CC(C(=O)O)c1cccc(Oc2ccccc2)c1 (configuration not stated) [Fenoprofen calcium salt dihydrate] (20 µM)
[1]
  growth: 0.882
[2]
  growth: 0.997
[3]
  growth: 1.04
[4]
  growth: 1.21
[5]
  fold change of Histamine concentration: 0.981 (inactive)
[6]
  fold change of Tryptamine concentration: 0.945 (inactive)
[7]
  fold change of Tryptamine concentration: 0.951 (inactive)
[8]
  fold change of Putrescine concentration: 0.976 (inactive)
[9]
  fold change of Putrescine concentration: 0.983 (inactive)
[10]
  fold change of Cadaverine concentration: 1.03 (inactive)
[11]
  fold change of Cadaverine concentration: 1 (inactive)
[12]
  fold change of 2-Phenylethylamine concentration: 0.937 (inactive)

## CCN(CC)C(=O)Nc1ccc(OCC(O)CNC(C)(C)C)c(C(C)=O)c1 (configuration not stated) [Celiprolol hydrochloride] (20 µM)
[1]
  growth: 1.03
[2]
  growth: 0.981
[3]
  growth: 0.953
[4]
  growth: 0.712
[5]
  fold change of Histamine concentration: 1.09 (inactive)
[6]
  fold change of Tryptamine concentration: 0.988 (inactive)
[7]
  fold change of Tryptamine concentration: 1.02 (inactive)
[8]
  fold change of Putrescine concentration: 1 (inactive)
[9]
  fold change of Putrescine concentration: 1.01 (inactive)
[10]
  fold change of Cadaverine concentration: 1.02 (inactive)
[11]
  fold change of Cadaverine concentration: 0.988 (inactive)
[12]
  fold change of 2-Phenylethylamine concentration: 1.04 (inactive)
